Source: PubChem BioAssay (National Center for Advancing Translational Sciences (NCATS))
Compounds with a hit are over-represented: about 7.5% of the library has one in this group of screens.
Rab9 prom act: activators of Rab9 promoter; Huh7 Rab9 promoter-luciferase reporter, luminescence, 24 h; Potency, µM (highest dose often 9.22 µM), without a hit: top-dose activation, negative = inhibition, hits mostly activators; actives 2.8% (n = 320,000); also: % of control where 0% means no effect; nearly all actives have a fitted effect of over 60% in size
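Steps: seed 1500 Huh7 Rab9-luc cells per well, rest 2 h at 37 °C; add compound in DMSO; incubate 24 h; add luciferase reagent, 10 min ambient; read luminescence.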
NPC1 promoter act: activators of NPC1 promoter. AID 485313. actives 2.4% (n = 320,000). Potency, µM (highest dose often 9.22 µM), without a hit: at the highest dose activation, most hits filed as activators. Huh7 NPC1 promoter luciferase reporter, 24 h; also: % of control where 0% means no effect; nearly all actives have a fitted effect of over 60% in size
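Stably transfected Huh7 (NPC1 promoter→luciferase), 1500 cells/well in Opti-MEM + 10% FBS, 2 h settle, then compound 24 h at 37 °C. Luminescence after 10 min with Amplite reagent.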
ELG1 genotox: induces genotoxicity in HEK293T cells with luciferase-tagged ELG1; HEK293T ELG1-luciferase reporter, luminescence, 16 h; Potency, µM (top dose mostly 46 µM), for inactives: at the top dose activity change, positive = activation, most hits filed as activators; actives 1.3% (n = 330,000); also: % of control where 0% means no effect; nearly all actives have a fitted effect of over 60% in size
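Quantitative HTS format in 1536-well plates. HEK293T ELG1-luciferase reporter cells receive test compound and are incubated 16 hr at 37 °C, 5% CO2; ONE-Glo added, 30 min room temperature, then luminescence read.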
FLuc counter: inhibits or activates purified firefly luciferase, miR-21 counter-screen; Potency, µM (series often up to 57.5 µM), for the others: at the top dose activity change, negative = inhibition, usual class: inhibitors; P08659; actives 6.9% (n = 360,000); purified FLuc, Km substrates, luminescence inhibition;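 also: plate controls were vehicle for no effect and reference inhibitor for full effect; nearly all actives have a fitted effect of over 55% in size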
Target sequence (P08659 whole entry, looked up): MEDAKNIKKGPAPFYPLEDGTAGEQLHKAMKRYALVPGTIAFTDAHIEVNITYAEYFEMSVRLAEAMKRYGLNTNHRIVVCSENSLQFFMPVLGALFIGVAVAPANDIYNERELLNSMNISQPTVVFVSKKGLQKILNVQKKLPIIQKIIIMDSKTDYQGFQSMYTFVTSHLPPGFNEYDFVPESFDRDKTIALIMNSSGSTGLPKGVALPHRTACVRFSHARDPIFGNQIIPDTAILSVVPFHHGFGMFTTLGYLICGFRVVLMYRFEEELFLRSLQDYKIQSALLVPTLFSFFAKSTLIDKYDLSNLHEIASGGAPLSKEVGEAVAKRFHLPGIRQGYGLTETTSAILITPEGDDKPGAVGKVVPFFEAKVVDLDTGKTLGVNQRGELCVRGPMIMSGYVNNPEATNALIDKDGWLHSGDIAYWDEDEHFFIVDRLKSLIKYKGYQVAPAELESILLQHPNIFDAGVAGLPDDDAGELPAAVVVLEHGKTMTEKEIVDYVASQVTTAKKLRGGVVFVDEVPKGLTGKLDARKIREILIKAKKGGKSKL
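Purified P. pyralis luciferase, 10 nM final, with Km-level 10 uM D-luciferin and 10 uM ATP in 50 mM Tris acetate pH 7.5, 10 mM Mg acetate, 0.01% Tween-20, 0.05% BSA; 6-point qHTS titration about 60 µM downward; luminescence read.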
Luc counter: Kinase-Glo luciferase inhibition (counter-screen) | actives 0.28% (n = 200,000) | Kinase-Glo luciferase, ATP luminescence, 8 min | Potency, µM (doses to about 38.3 µM), for the others: at the top dose activity change, negative = inhibition, most hits filed as inhibitors; also: % is scaled to controls: 0 for no effect and ±100 for the full control effect; nearly all actives have a fitted effect of over 60% in size
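Substrate mix (final 50 mM imidazole pH 7.2, 50 mM KCl, 7 mM MgCl2, 10 uM ATP, 0.01% Tween 20, 0.05% BSA) plus pin-tool compound, then Kinase-Glo detection mix; 8 min ambient, luminescence read.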
SMN2 splice up: increases expression of the SMN2 splice variant | HEK293 SMN2-luciferase splicing reporter, luminescence, 30-36 h | Potency, µM (highest dose often 46.1 µM), inactives show at the top dose activity change, positive = activation, most hits filed as activators | actives 2.8% (n = 210,000) | AID 1458; also: % of control where 0% means no effect; nearly all actives have a fitted effect of over 55% in size
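HEK293 cells carry an SMN2 minigene-luciferase reporter in which exon 7 inclusion puts luciferase in frame. Cells were seeded at 2000 cells/well, attached for 10-12 hours, then exposed to compounds for 30-36 hours at 37C before ONE-Glo luminescence.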
Numbers without * were called inactive; ? = inconclusive; nt = no result shown; [ ] = another dose, or the depositor's remark. Calls follow the shape of the dose curve; as a rule, active = well fitted curve in the direction sought with a large enough effect; inconclusive = small, poorly fitted or top-dose-only effect, or another doubt; inactive = no such curve, though single readings can be large; an effect the other way counts as inactive or inconclusive. Potency is read from the fitted curve at half-maximal effect.

SMILES	Rab9 prom act	NPC1 promoter act	ELG1 genotox	FLuc counter	Luc counter	SMN2 splice up
Cc1csc(NC(=O)Nc2cccc(Cl)c2)n1	?	?	?	5.4µM*	0%	11µM*
O=C(CSCc1ccccc1F)NCc1ccccc1	?	?	?	24µM*	3%	?
CCOC(=O)c1cnn(-c2ncnc3c2oc2ccccc23)c1N	1.1µM*	1.3µM*	1.6µM*	1.1µM*	-5%	10µM*
COc1ccccc1/C=C/C(=O)Nc1ccc2c(c1)CCC2	1.8µM*	3.2µM*	?	4.3µM*	-1%	13µM*
CCN(CC)S(=O)(=O)c1ccc(C(=O)OCC(=O)Nc2ccc(-c3nc4ccc(C)cc4s3)cc2)cc1	0.45µM*	0.4µM*	1.6µM*	2.7µM*	-3%	1µM*
CCCn1c(-c2ccc(F)cc2)nc2c(NCCN(CC)CC)nc(C)nc21	nt	nt	nt	nt	-1%	-2%
COc1ccc(/C=C2/CCc3ccccc3C2=O)cc1CN1CCOCC1	0%	-1%	18%	9.5µM*	1%	-15%
CC(C)(C)c1ccc(C(=O)NCc2nnc(SCC(=O)NC3CCCCC3)o2)cc1	7%[1.84 µM]	2%	4%	19µM*	nt	nt
C(=C\c1nc2ccccc2[nH]1)/c1ccccc1	0.4µM*	0.18µM*	?	0.3µM*	3.5µM*	0.28µM*
N#Cc1ccccc1COC(=O)c1ccc2c(c1)OCO2	?	?	15%	?	nt	nt
CN1c2ccccc2C(O)=C(C(=S)Nc2ccccc2)S1(=O)=O	-7%	-1%	-12%	?	5%	-16%
Cc1nc(NCCc2ccccc2)sc1C(=O)O	29%	?	13%	17µM*	nt	nt
COc1cc(-c2nnn(Cc3ccccc3C)n2)cc(OC)c1OC	4%	-5%	6%	1%	nt	nt
Cc1[nH]c2ccccc2c1C(=O)C(=O)Nc1ccc2c(c1)OCCO2	?	?	17%	15µM*	nt	nt
COc1cc2c(cc1OC)C(C)N(C(=O)CCc1c[nH]c3ccccc13)CC2 (centres undefined)	0%	-5%	0%	0%	nt	nt
c1ccc(-c2n[nH]c(-c3ccccc3)c2-c2nc3ccccc3[nH]2)cc1	-6%	-7%	-4%	-2%	-1%	-17%
Cc1cc2nc(-c3ccc(SCC(=O)Nc4ccc(S(=O)(=O)NC5CC5)cc4)nc3)[nH]c2cc1C	1.4µM*	2.8µM*	?	0.11µM*	-23%	3.5µM*
O=C(NCCc1ccccc1)c1ccccc1NC(=O)C1CCCCC1C(=O)O (centres undefined)	2µM*	?	?	?	1%	11µM*
CC(=O)C[C@H](O)CC(=O)[C@@H]1OC(=O)CCCCCCc2ccccc21	0%	2%	-1%	-1%	nt	nt
COc1ccc(N=Cc2nc(-c3ccco3)oc2O)cc1	0%	2%	11%	8.5µM*	3%	22%
Cc1cccc(-c2nc(CCNC(=O)c3ccco3)cs2)c1	nt	nt	nt	-20%	nt	nt
COc1cc(CNCCc2ccc(S(N)(=O)=O)cc2)ccc1OCC(=O)N1CCCCC1	-1%	0%	2%	2%	-3%	19%
CCOC(=O)c1oc2ccc(CNCCO)c(Cl)c2c1C	28%	24%	?	17µM*	-3%	24%
COc1ccccc1Oc1ccc(NC(=O)c2ccccc2)cc1	?	13%	4%	-1%	3%	nt
COC(=O)c1ccccc1NC(=O)CN(c1ccc(Cl)cc1)S(=O)(=O)c1ccc(OC)cc1	nt	nt	nt	-8%	nt	-6%
O=C(COc1ccc2c(c1)CCC2)Nc1ccccn1	3.2µM*	4µM*	?	0.17µM*	nt	nt
Cc1cc(C(=O)N(C)C)sc1-c1ccccc1	28%	?	?	21µM*	2%	10µM*
COC(=O)Cc1ccc(NC(=O)c2ccc(C)c(C)c2)cc1	2.5µM*	?	5.2µM*	3µM*	-6%	?
